PBM binding z-score data for 39 sequences are collected here from the supplement of paper PMC6555819.

One test deals with RARa homodimer (NR concentration 270 nM). Kind of test: PBM binding z-score (relative to random genomic background probes); higher = stronger binding; sequences stand for … in GC…GCGATTGACAGCGTAGAATGAAGG
In outline: (§1)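 The probes on custom Agilent 4×180K protein-binding microarrays were double-stranded, with 34-nt variable regions bearing direct-repeat seeds, single-nucleotide variants, half-site ablations and random human genomic background sequences. Incubation lasted 1 h with ligand-free nuclear receptor dimers in PBS pH 7.4, 2% milk, 0.02% Triton X-100, 1 mM DTT, 0.2 mg/mL BSA and 0.4 mg/ml salmon testes DNA. Antibodies against each partner (one per run) detected bound dimers, and fluorescence scans were regression-normalized. Binding z-scores take the random background probes as reference.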
For the sequence CTACCAAGGTGGACAAGGTCGTTGATTACTATTC, the PBM binding z-score amounted to 0.219.

Consider AGAGTGAGGTTAAGATCAGGGAAACAGAATACAT, for which the PBM binding z-score was 1.55.

CCAGACAGGTGAAAGGGAACTCAGTCTGGTACGC had a PBM binding z-score of 0.262.

In turn, CGAACTAGGTCATGGACAGTGAATCTCCGCACGC gave a PBM binding z-score of 0.353.

On to CGACCTAGGTCATCCAGGACAGTGAATACATTGA, for which the PBM binding z-score is 0.643.

For TAGCCTAGGTCATGCGGGCCACTATAGTGTCGGC, the PBM binding z-score is 0.388.

On to ACTAGCAGGCCCAGTTTGGGTCACTCAAACAAAG, for which the PBM binding z-score was -0.613.

As for TAGCCTAGGTCATTCAGGTGCCAGTATAGAAAGC, the PBM binding z-score was -0.175.

For ATCCCTAGGTAAAGATAGTTCAGTGAATGCAAAT, the PBM binding z-score is 1.04.

CAAACTAGGGCACCGGAAGGTCAAAGTCCGCATG yielded a PBM binding z-score of 0.355.

The sequence CCCCGGAGGACAACAGGAGGTCAGAGCTGCCAGA came in with a PBM binding z-score of 0.677.

For the sequence CAAACTAGGTCAAGAGGGCAAAGTCCGCTTCCCG, the PBM binding z-score stood at 1.19.

Turning to ATCCAAAGGTCGACGAGGTGAGTATACACCGTTT, the PBM binding z-score turned out to be 0.92.

Consider TATACAGGGTCAAACGCCAGAGTACGAATGTCGA, for which the PBM binding z-score is 0.721.

For the sequence ACTAGCAGGCCAAGTCTGGGTCACTCAAACAAAG, the PBM binding z-score is -0.573.

In the case of GCAGACAGGTGAAACGCAGGTGACTCAGGGTGGC, the PBM binding z-score is -0.193.

Take ATCTGTAGGTAACCAAGTTCAGTGAATGCCGAAC: the PBM binding z-score came to 0.332.

Take CTTACTGGGCCATTCAGAGGTCATTGATCATATG: the PBM binding z-score is 0.436.

Consider ATACCAAGGTGATCGTGAGGTCGTTCATACTAAC, for which the PBM binding z-score was 0.612.

In the case of TAGCCTAGGTCATTCAGTGGCCAGTATAGAAAGC, the PBM binding z-score is -0.566.

Consider AGTCAAAGTTCCCTAGGTAACGTAAGATTCAGCT, for which the PBM binding z-score is -0.463.

With TCTTGTAGATCAAGCAGGTGAAGAAAGCCTGAGT, the PBM binding z-score was -0.384.

As for CCTAGTTGGTCAAAGTCACACACGCTATAGGTAC, the PBM binding z-score came to 1.44.

Turning to CCTAGTTGGTCGAGGTCACACACGCTATAGGTAC, the PBM binding z-score turned out to be 1.8.

GATACAGGGTCAAGGCCAGAGTTCGCGTATTGAT returned a PBM binding z-score of 1.32.

Sequence CCAACTAGGTCAAGGACAGTGAATCTCCGCACGC had a PBM binding z-score of 1.21.

For TCTTGTAGATCAGCATGTTAAGAAAGCTGGCCAA, the PBM binding z-score was -0.0517.

As for ACTTACGGGTCAACGAGGTTATAGCGCGCGTATA, the PBM binding z-score was 0.581.

CGTCCAAGGTCAAAGATCAGTGAAGAGATGACGG returned a PBM binding z-score of 1.03.

For the sequence CCTTACGGGTCGAGGTTATAGCACGGGTGGTACG, the PBM binding z-score is -0.219.

As for GCTGACAGGTGAAACGCAGGTAACTCAGGGTGGC, the PBM binding z-score is -1.1.

The sequence CCTACTGGTCCACGAAAGGTCATTGATTCAGTGA showed a PBM binding z-score of 2.86.

Regarding CCAACTGGGGCAAGGTTACCATAACGCACAGCCA, the PBM binding z-score is 0.291.

For the sequence GCTGCTAGGTCAGGTTGGTCACCTAACGGGTACG, the PBM binding z-score amounted to 0.0555.

On to CCGACTGGGGCAAAGGGTACCATACTCAGTACGA, for which the PBM binding z-score was -0.388.

As for ATCTCTAGGTAAGACTAAGTTCAGTGAAGAACGC, the PBM binding z-score worked out at 0.975.

In turn, TCTATTAGTTTATTAGGGCAACCGAAACAGCGGA came in with a PBM binding z-score of 1.74.

For the sequence CCTTACGGGCCACTCCAGGTTATAGCATCGGAGT, the PBM binding z-score came out at 0.0434.

Take TCTTGTAGATCAAGCACGTTAAGAAAGCCTGAGT: the PBM binding z-score is -0.338.

For another test, the system named is RARb:RXRa (NR concentration 270 nM, RXRa partner concentration 90 nM). The test is described as above. In outline:
as §1
As to CTACCAAGGTGGACAAGGTCGTTGATTACTATTC, the PBM binding z-score came out at 0.561.

Regarding AGAGTGAGGTTAAGATCAGGGAAACAGAATACAT, the PBM binding z-score worked out at 2.38.

As to CCAGACAGGTGAAAGGGAACTCAGTCTGGTACGC, the PBM binding z-score amounted to 0.537.

Sequence CGAACTAGGTCATGGACAGTGAATCTCCGCACGC displayed a PBM binding z-score of 3.61.

For the sequence CGACCTAGGTCATCCAGGACAGTGAATACATTGA, the PBM binding z-score amounted to 4.

TAGCCTAGGTCATGCGGGCCACTATAGTGTCGGC gave a PBM binding z-score of 3.69.

Regarding ACTAGCAGGCCCAGTTTGGGTCACTCAAACAAAG, the PBM binding z-score stood at 0.828.

In turn, TAGCCTAGGTCATTCAGGTGCCAGTATAGAAAGC registered a PBM binding z-score of 3.6.

ATCCCTAGGTAAAGATAGTTCAGTGAATGCAAAT: the PBM binding z-score stood at 0.863.

Sequence CAAACTAGGGCACCGGAAGGTCAAAGTCCGCATG gave a PBM binding z-score of 4.01.

Sequence CCCCGGAGGACAACAGGAGGTCAGAGCTGCCAGA registered a PBM binding z-score of 2.86.

Sequence CAAACTAGGTCAAGAGGGCAAAGTCCGCTTCCCG yielded a PBM binding z-score of 4.53.

For ATCCAAAGGTCGACGAGGTGAGTATACACCGTTT, the PBM binding z-score was 4.07.

TATACAGGGTCAAACGCCAGAGTACGAATGTCGA yielded a PBM binding z-score of 4.45.

Sequence ACTAGCAGGCCAAGTCTGGGTCACTCAAACAAAG returned a PBM binding z-score of 1.75.

GCAGACAGGTGAAACGCAGGTGACTCAGGGTGGC came in with a PBM binding z-score of 1.01.

ATCTGTAGGTAACCAAGTTCAGTGAATGCCGAAC: the PBM binding z-score was 1.08.

CTTACTGGGCCATTCAGAGGTCATTGATCATATG gave a PBM binding z-score of 3.23.

With ATACCAAGGTGATCGTGAGGTCGTTCATACTAAC, the PBM binding z-score worked out at 1.5.

For the sequence TAGCCTAGGTCATTCAGTGGCCAGTATAGAAAGC, the PBM binding z-score came to 3.65.

The sequence AGTCAAAGTTCCCTAGGTAACGTAAGATTCAGCT gave a PBM binding z-score of 0.687.

With TCTTGTAGATCAAGCAGGTGAAGAAAGCCTGAGT, the PBM binding z-score was -0.159.

Regarding CCTAGTTGGTCAAAGTCACACACGCTATAGGTAC, the PBM binding z-score worked out at 1.42.

Take CCTAGTTGGTCGAGGTCACACACGCTATAGGTAC: the PBM binding z-score came out at 3.63.

The sequence GATACAGGGTCAAGGCCAGAGTTCGCGTATTGAT returned a PBM binding z-score of 4.49.

Consider CCAACTAGGTCAAGGACAGTGAATCTCCGCACGC, for which the PBM binding z-score came to 3.98.

TCTTGTAGATCAGCATGTTAAGAAAGCTGGCCAA: the PBM binding z-score is -0.19.

Sequence ACTTACGGGTCAACGAGGTTATAGCGCGCGTATA registered a PBM binding z-score of 4.29.

As for CGTCCAAGGTCAAAGATCAGTGAAGAGATGACGG, the PBM binding z-score is 5.16.

CCTTACGGGTCGAGGTTATAGCACGGGTGGTACG: the PBM binding z-score was 1.97.

As for GCTGACAGGTGAAACGCAGGTAACTCAGGGTGGC, the PBM binding z-score was 0.773.

The sequence CCTACTGGTCCACGAAAGGTCATTGATTCAGTGA had a PBM binding z-score of 3.95.

As to CCAACTGGGGCAAGGTTACCATAACGCACAGCCA, the PBM binding z-score worked out at 1.78.

The sequence GCTGCTAGGTCAGGTTGGTCACCTAACGGGTACG registered a PBM binding z-score of 3.39.

CCGACTGGGGCAAAGGGTACCATACTCAGTACGA gave a PBM binding z-score of 1.11.

In the case of ATCTCTAGGTAAGACTAAGTTCAGTGAAGAACGC, the PBM binding z-score worked out at 1.19.

The sequence TCTATTAGTTTATTAGGGCAACCGAAACAGCGGA yielded a PBM binding z-score of 1.57.

Take CCTTACGGGCCACTCCAGGTTATAGCATCGGAGT: the PBM binding z-score was 0.496.

For TCTTGTAGATCAAGCACGTTAAGAAAGCCTGAGT, the PBM binding z-score is -0.035.
